In PMC8384837, “Expanding the binding specificity for RNA recognition by a PUF domain” one finds binding signal data, which are given here for nine sequences.

Common to all, as to test: yeast three-hybrid, YBZ-1, SC-Leu-His + 0.5 mM 3-AT, 4 days
Settings in all cases: tags: N-Gal4 AD-HA kept; label: inside an RPR1-promoter hybrid RNA with tandem MS2 sites; ssRNA

One test addresses PUM1 PUF domain R1-NYS (Homo sapiens, UniProt Q14671 828-1176, S863N;R864Y;Q867S). The procedure, abridged:
(§1)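 The interaction score is the logarithmic change in variant frequency from input to selection. It uses log2, with a pseudocount of 1 for absent variants, and frequencies came from PCR-amplified, Illumina-sequenced repeat regions. The libraries were Pumilio-1 PUF domains randomized at the three base-contacting residues per repeat, co-expressed with matching RNA elements in strain YBZ-1 (LexA–MS2 coat fusion, HIS3 reporter). Plating lasted four days on SC-Leu (input) or SC-Leu-His + 0.5 mM 3-AT (selection).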

The next test concerns the target PUM1 PUF domain R1-YFR (Homo sapiens, UniProt Q14671 828-1176, S863Y;R864F;Q867R). The procedure, abridged: as §1
For the next test, the target named is T1, PUM1 PUF domain R6-CWI (Homo sapiens, UniProt Q14671 828-1176, N1043C;Y1044W;Q1047I).
T1 sequence: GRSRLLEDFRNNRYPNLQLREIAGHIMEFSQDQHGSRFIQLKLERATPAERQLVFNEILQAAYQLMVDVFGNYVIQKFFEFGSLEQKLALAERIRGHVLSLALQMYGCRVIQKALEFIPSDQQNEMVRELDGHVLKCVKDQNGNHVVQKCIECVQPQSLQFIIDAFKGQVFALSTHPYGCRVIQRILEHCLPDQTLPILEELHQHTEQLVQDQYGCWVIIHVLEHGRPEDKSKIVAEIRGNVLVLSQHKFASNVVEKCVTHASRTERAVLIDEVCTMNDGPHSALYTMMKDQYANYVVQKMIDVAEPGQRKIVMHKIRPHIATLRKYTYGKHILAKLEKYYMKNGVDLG
The procedure, abridged:
as §1

In a further test the target is PUM1 PUF domain R5-YNG (Homo sapiens, UniProt Q14671 828-1176, C1007Y;R1008N;Q1011G). The procedure, abridged: as §1
In another test the target is PUM1 PUF domain R5-TYF (Homo sapiens, UniProt Q14671 828-1176, C1007T;R1008Y;Q1011F). The procedure, abridged:
as §1

Another test deals with PUM1 PUF domain R3-CRA (Homo sapiens, UniProt Q14671 828-1176, Q939A). The procedure, abridged:
as §1

In a further test the target is PUM1 PUF domain R8-IRR (Homo sapiens, UniProt Q14671 828-1176, N1122I;Y1123R;Q1126R). The procedure, abridged:
as §1

Another test concerns the target PUM1 PUF domain R5-RKD (Homo sapiens, UniProt Q14671 828-1176, C1007R;R1008K;Q1011D). The procedure, abridged: as §1
For another test, the target named is PUM1 PUF domain R3-SIR (Homo sapiens, UniProt Q14671 828-1176, C935S;R936I;Q939R). The procedure, abridged:
as §1

The next test deals with PUM1 PUF domain R7-RYP (Homo sapiens, UniProt Q14671 828-1176, S1079R;N1080Y;E1083P). The procedure, abridged:
as §1

Consider “GGCUAGAACUAGUGGAUCCCCCGGCGCCCGGCGGCUCGAGCCCGGGUAAGUGUAAAUUGUCUGCAUGCCGCCGGGCGCCAUGCCUGCAGGUCGACUCUAGAAAACAUG”, for which the binding signal with PUM1 PUF domain R1-NYS was 3.41 log2 enrichment (interaction score); with PUM1 PUF domain R1-YFR, 6.74 log2 enrichment (interaction score). As to “GGCUAGAACUAGUGGAUCCCCCGGCGCCCGGCGGCUCGAGCCCGGGUAAGUGUAAAUAGUCUGCAUGCCGCCGGGCGCCAUGCCUGCAGGUCGACUCUAGAAAACAUG”, the binding signal in the test with PUM1 PUF domain R1-NYS is 2.51 log2 enrichment (interaction score); with PUM1 PUF domain R6-CWI, 4.75 log2 enrichment (interaction score); with PUM1 PUF domain R5-YNG it was 2.79 log2 enrichment (interaction score); with PUM1 PUF domain R5-TYF, 2.88 log2 enrichment (interaction score); in the test with PUM1 PUF domain R3-CRA, 2.9 log2 enrichment (interaction score); with PUM1 PUF domain R8-IRR, 1.39 log2 enrichment (interaction score). On to “GGCUAGAACUAGUGGAUCCCCCGGCGCCCGGCGGCUCGAGCCCGGGUAAGUGUAAAUGGUCUGCAUGCCGCCGGGCGCCAUGCCUGCAGGUCGACUCUAGAAAACAUG”, for which the binding signal with PUM1 PUF domain R1-YFR is 2.6 log2 enrichment (interaction score). “GGCUAGAACUAGUGGAUCCCCCGGCGCCCGGCGGCUCGAGCCCGGGUAAGUGUCAAUAGUCUGCAUGCCGCCGGGCGCCAUGCCUGCAGGUCGACUCUAGAAAACAUG”: the binding signal with PUM1 PUF domain R5-RKD was 4.06 log2 enrichment (interaction score). With “GGCUAGAACUAGUGGAUCCCCCGGCGCCCGGCGGCUCGAGCCCGGGUAAGUGUUAAUAGUCUGCAUGCCGCCGGGCGCCAUGCCUGCAGGUCGACUCUAGAAAACAUG”, the binding signal with PUM1 PUF domain R5-TYF was 1.26 log2 enrichment (interaction score). As for “GGCUAGAACUAGUGGAUCCCCCGGCGCCCGGCGGCUCGAGCCCGGGUAAGUGUAAGUAGUCUGCAUGCCGCCGGGCGCCAUGCCUGCAGGUCGACUCUAGAAAACAUG”, the binding signal with PUM1 PUF domain R3-CRA was 1.42 log2 enrichment (interaction score); with PUM1 PUF domain R3-SIR, 2.77 log2 enrichment (interaction score).

With “GGCUAGAACUAGUGGAUCCCCCGGCGCCCGGCGGCUCGAGCCCGGGUAAGCGUAAAUAGUCUGCAUGCCGCCGGGCGCCAUGCCUGCAGGUCGACUCUAGAAAACAUG”, the binding signal in the test with PUM1 PUF domain R8-IRR is 2.44 log2 enrichment (interaction score).

As to “GGCUAGAACUAGUGGAUCCCCCGGCGCCCGGCGGCUCGAGCCCGGGUAAGUCUAAAUAGUCUGCAUGCCGCCGGGCGCCAUGCCUGCAGGUCGACUCUAGAAAACAUG”, in the test with PUM1 PUF domain R7-RYP, the binding signal was 5.27 log2 enrichment (interaction score).

In the case of “GGCUAGAACUAGUGGAUCCCCCGGCGCCCGGCGGCUCGAGCCCGGGUAAGUGUAAUUAGUCUGCAUGCCGCCGGGCGCCAUGCCUGCAGGUCGACUCUAGAAAACAUG”, the binding signal with PUM1 PUF domain R3-SIR was 1.21 log2 enrichment (interaction score).
